From PubChem BioAssay
Active and inactive are the calls of the source.

How the values were obtained:
[1] = tested on: Human papillomavirus type 1a protein E7 (residues 44-93); test: HPV1a E7 fragment binders on microarrays, primary screen, biochemical, small-molecule microarray, residues 44-93, 635 nm fluorescence (AID 1108); settings: small-molecule microarray binding, fluorescence 635 nm; higher = more signal;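 note: E7 fragment applied at 1 µg/mL in TBST for 1 h at 4 C; score combines spot fluorescence with its signal to noise ratio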
[2] = modulators of HCV replicon luciferase signal, primary screen, HCV replication inhibitor project, Huh7 cells, luciferase reporter (AID 1109); settings: 48 h, higher = more signal;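 note: huh7 hepatoma cells harbouring a luciferase neomycin HCV replicon reporter; luciferase luminescence as measure of HCV replicon replication; test concentration not given here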
[3] = target: Left-right determination factor 2 (Homo sapiens) (UniProt O00292); test: LEFTY2 binders on small-molecule microarrays, primary screen, biochemical, small-molecule microarray, 635 nm fluorescence scan (AID 1110); settings: LEFTY2 binding, higher = more signal
Left-right determination factor 2 (Homo sapiens), sequence (O00292 whole entry, looked up): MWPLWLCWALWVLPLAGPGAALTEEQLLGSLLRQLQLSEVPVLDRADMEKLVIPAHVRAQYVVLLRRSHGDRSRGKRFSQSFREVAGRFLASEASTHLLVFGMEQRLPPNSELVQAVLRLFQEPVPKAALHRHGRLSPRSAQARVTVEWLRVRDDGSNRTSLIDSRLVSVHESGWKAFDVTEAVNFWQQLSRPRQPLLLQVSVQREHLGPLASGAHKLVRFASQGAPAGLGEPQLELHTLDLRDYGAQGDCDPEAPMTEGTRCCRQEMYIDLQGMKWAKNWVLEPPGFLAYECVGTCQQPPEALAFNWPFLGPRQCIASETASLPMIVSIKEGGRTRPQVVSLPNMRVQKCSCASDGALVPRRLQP

[4] = target: Calmodulin-1 (Homo sapiens) (UniProt P0DP23); test: CALM1 binders on microarrays, EGTA buffer, profiling panel, biochemical, small-molecule microarray, Cy5-labelled CALM1 (AID 1111); settings: Cy5-CALM1 binding fluorescence, higher = more signal;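 note: labelled calmodulin applied in Tris saline Tween buffer holding calcium plus EGTA and DTT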
[5] = target: Calmodulin-1 (Homo sapiens) (UniProt P0DP23); test: calcium-bound CALM1 binders on microarrays, profiling panel, artefact control for SMM control-protein annotation, biochemical, small-molecule microarray, Cy5-labelled CALM1, plus calcium (AID 1112); settings: Cy5-CALM1 binding fluorescence, higher = more signal;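 note: score merges spot fluorescence with signal to noise from triplicate slides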
[6] = small-molecule microarray binders of probe aWnt5a, primary screen, biochemical, biotinylated probe, 635/667 nm fluorescence (AID 1113); settings: higher = more signal;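 note: score merges 667 nm fluorescence intensity with signal-to-noise per printed feature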
[7] = small-molecule microarray binders of probe aShh, primary screen, biochemical, biotinylated probe, 635/667 nm fluorescence (AID 1114); settings: higher = more signal;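 note: probe is biotin-labelled aShh protein from a stem cell growth factor screen; measures binding of labelled protein to compounds printed on the slide; score merges feature fluorescence at 667 nm with signal-to-noise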
[8] = small-molecule microarray binders of probe aNog, primary screen, biochemical, biotinylated probe, 635/667 nm fluorescence (AID 1115); settings: higher = more signal;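 note: probe is biotinylated aNog protein used at 0.15 µg/mL for 1 h at 4 C; z-score combines 667 nm fluorescence of each spot with its signal to noise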
[9] = target: Torsin-1A-interacting protein 1 (Homo sapiens) (UniProt Q5JTV8); test: LAP1 binders from COS7 cell lysate, primary screen, small-molecule microarray, 635/667 nm fluorescence (AID 1116); settings: COS7-hLAP1 lysate binding, 635 nm fluorescence, higher = more signal
Torsin-1A-interacting protein 1 (Homo sapiens), sequence (Q5JTV8 whole entry, looked up): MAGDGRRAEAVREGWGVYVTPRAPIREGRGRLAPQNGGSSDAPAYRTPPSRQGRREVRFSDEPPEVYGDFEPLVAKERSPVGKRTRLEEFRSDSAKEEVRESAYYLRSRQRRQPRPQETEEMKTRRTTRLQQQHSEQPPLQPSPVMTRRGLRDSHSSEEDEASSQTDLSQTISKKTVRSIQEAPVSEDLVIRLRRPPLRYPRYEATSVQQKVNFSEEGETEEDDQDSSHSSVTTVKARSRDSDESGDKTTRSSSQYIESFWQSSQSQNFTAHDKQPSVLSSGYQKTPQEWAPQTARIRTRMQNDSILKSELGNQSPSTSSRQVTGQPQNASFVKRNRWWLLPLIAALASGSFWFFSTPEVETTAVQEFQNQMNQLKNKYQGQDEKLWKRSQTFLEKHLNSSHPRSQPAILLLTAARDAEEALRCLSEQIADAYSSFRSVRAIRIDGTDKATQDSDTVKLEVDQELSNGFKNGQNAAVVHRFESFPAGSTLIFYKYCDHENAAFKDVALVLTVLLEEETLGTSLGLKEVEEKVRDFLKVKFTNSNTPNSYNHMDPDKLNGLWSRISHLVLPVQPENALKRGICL

[10] = target: Alpha-bungarotoxin (Bungarus multicinctus) (UniProt P60615); test: alpha-bungarotoxin binders on microarray, profiling panel, artefact control for SMM control protein annotation, biochemical, small-molecule microarray, Alexa647 label, 635/667 nm fluorescence (AID 1117); settings: alpha-BTX-A647 binding fluorescence, higher = more signal
Alpha-bungarotoxin (Bungarus multicinctus), sequence (P60615 whole entry, looked up): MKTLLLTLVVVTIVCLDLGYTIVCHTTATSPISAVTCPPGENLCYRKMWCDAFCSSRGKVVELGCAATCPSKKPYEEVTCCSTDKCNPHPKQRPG

Albumin (Bos taurus) = Albumin (Bos taurus) (UniProt P02769); test: bovine serum albumin binders on microarray, profiling panel, artefact control for SMM control protein annotation, biochemical, small-molecule microarray, Alexa647 label, 635/667 nm fluorescence (AID 1118); settings: BSA-A647 binding, fluorescence 635 nm, higher = more signal;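 note: score merges 667 nm emission intensity and signal-to-noise per printed compound spot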
Albumin (Bos taurus), sequence (P02769 whole entry, looked up): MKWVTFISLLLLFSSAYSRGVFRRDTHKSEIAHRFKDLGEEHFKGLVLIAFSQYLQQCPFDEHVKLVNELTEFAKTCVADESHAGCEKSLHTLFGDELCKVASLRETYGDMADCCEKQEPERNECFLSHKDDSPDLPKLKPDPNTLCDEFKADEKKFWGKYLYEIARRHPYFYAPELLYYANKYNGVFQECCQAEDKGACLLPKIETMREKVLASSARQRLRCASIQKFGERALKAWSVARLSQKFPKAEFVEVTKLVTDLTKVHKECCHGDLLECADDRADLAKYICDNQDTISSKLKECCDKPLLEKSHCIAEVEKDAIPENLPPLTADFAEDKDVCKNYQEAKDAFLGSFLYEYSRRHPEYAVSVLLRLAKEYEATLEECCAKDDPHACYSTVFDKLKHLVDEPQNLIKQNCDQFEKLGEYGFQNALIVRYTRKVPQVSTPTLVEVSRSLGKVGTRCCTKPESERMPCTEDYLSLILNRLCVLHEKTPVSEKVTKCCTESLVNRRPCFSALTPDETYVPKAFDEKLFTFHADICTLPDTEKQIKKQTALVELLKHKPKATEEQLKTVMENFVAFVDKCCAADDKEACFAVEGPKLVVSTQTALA

[11] = small-molecule microarray binders of probe aXIP, primary screen, biochemical, NeuroSMM set, 635/667 nm fluorescence (AID 1119); settings: higher = more signal, called active from +8 up or from −8 down;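 note: probe is the protein aXip251-270 applied at 1 µg/mL to compound-printed slides; binding of probe to printed compounds measured as 667 nm fluorescence plus signal to noise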
[12] = small-molecule binders of probe aNOTCH3, primary screen, biochemical, small-molecule microarray, 635/667 nm fluorescence (AID 1120); settings: higher = more signal;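 note: probe is a biotin-tagged antibody raised against NOTCH3 rather than NOTCH3 protein; score merges spot fluorescence near 667 nm with spot signal to noise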
[13] = small-molecule binders of probe aNOTCH2, primary screen, biochemical, small-molecule microarray, 635/667 nm fluorescence (AID 1121); settings: higher = more signal;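 note: score merges feature fluorescence read at 667 nm with its signal to noise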
[14] = target: Carbonic anhydrase 2 (Homo sapiens) (UniProt P00918); test: CAII small-molecule binders, profiling panel, biochemical, small-molecule microarray, Alexa647-labelled CAII (AID 1122); settings: CAII-A647 binding fluorescence, higher = more signal
[15] = COS7 lysate on small-molecule microarray, probe aHis, 635 nm (AID 1123); settings: COS7 cell lysate, fluorescence, higher = more signal;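 note: z-score combines 667nm fluorescence intensity with signal-to-noise per printed compound spot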
[16] = compound binding in COS7 lysate, probe aLAP1, primary screen, cell lysate, small-molecule microarray (AID 1124); settings: probe aLAP1, fluorescence, higher = more signal;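 note: lysate comes from COS7 cells expressing LAP1 and is applied at 0.3 µg/mL; score merges spot fluorescence near 667 nm with signal-to-noise over triplicate slides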
Sam68 (KHDRBS1) = test: Sam68 small-molecule binders, primary screen, biochemical, small-molecule microarray, 635 nm fluorescence (AID 1125); settings: small-molecule microarray binding, higher = more signal;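 note: score merges 667 nm channel intensity with signal to noise over triplicate slides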
[17] = tested on: Chordin-like protein 2 (CHRDL2); test: CHRDL2 small-molecule binders, primary screen, biochemical, small-molecule microarray, 635 nm fluorescence (AID 1126); settings: small-molecule microarray binding, fluorescence 635 nm; higher = more signal;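 note: printed compound slides probed with Chrdl2 protein at 4 µg/mL for 1 h at 4 C; score merges 667 nm emission intensity with signal to noise over three replicate slides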
[18] = target: Concanavalin-A (Canavalia ensiformis) (UniProt P02866); test: ConA small-molecule binders, primary screen, artefact control for SMM control protein annotation, biochemical, small-molecule microarray, Alexa647 label, 635 nm (AID 1127); settings: ConA-A647 binding fluorescence, higher = more signal;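 note: z combines 667 nm emission intensity with signal-to-noise across three replicate slides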
Concanavalin-A (Canavalia ensiformis), sequence (P02866 whole entry, looked up): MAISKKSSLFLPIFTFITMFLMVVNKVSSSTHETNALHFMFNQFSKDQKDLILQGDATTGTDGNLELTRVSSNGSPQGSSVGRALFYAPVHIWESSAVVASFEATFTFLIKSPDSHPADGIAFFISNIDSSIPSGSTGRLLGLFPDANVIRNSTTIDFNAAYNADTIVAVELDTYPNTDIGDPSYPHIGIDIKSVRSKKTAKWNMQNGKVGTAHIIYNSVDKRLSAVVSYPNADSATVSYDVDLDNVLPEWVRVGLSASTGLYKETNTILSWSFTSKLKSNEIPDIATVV

Row | Structure (SMILES) | composite z-score [1] | z-score [2] | composite z-score [3] | composite z-score [4] | composite z-score [5] | composite z-score [6] | composite z-score [7] | composite z-score [8] | composite z-score [9] | composite z-score [10] | composite z-score (Albumin (Bos taurus)) | composite Z-score [11] | composite z-score [12] | composite z-score [13] | composite z-score [14] | composite z-score [15] | composite z-score [16] | composite z-score (Sam68 (KHDRBS1)) | composite z-score [17] | composite z-score [18]
1 | CC(C)N1C(=O)C[C@@](C(=O)NCCN2CCOCC2)(c2ccc([N+](=O)[O-])cc2)[C@H]1c1ccc(CO)cc1 | -0.0369 | 0.323 | -1.07 | -0.701 | -0.272 | -0.298 | -0.221 | -0.478 | 2.15 | -0.418 | 0.408 | 1.96 (inactive) | -0.256 | -0.0836 | 0.642 | 2.2 | 1.24 | -0.395 | -1.26 | 0.257
2 | COc1cc(CO)cc(I)c1O[C@H]1C=C(C(=O)NCCO)C[C@@H]2O[C@H]12 | 1.4 | -1.32 | 0.873 | 3.38 | 1.48 | 0.055 | -0.352 | -0.646 | 1.94 | 2.81 | -0.39 | 1.49 (inactive) | -0.0311 | -0.0596 | 0.465 | 1.07 | 0.0543 | 1.3 | 1.36 | 1.01
3 | [N-]=[N+]=NCc1ccccc1[C@@H]1OC(c2ccc(OCCCO)cc2)=N[C@]1(Cc1ccccc1N=[N+]=[N-])C(=O)NCC(O)CO (stereo not given in full) | 1.18 | -1.41 | -0.262 | 2.58 | 1.23 | 0.61 | 0.0048 | 2.34 | 2.74 | 0.895 | 0.98 | 0.71 (inactive) | 0.409 | 0.252 | 0.614 | 3.16 | 0.695 | 1.32 | -0.703 | 1.11
4 | O=C1O[C@@H](c2ccccc2)[C@@H](c2ccccc2)N2[C@@H](c3ccccc3OCCO)[C@]3(C(=O)Nc4ccc(C#CCCO)cc43)[C@@H](C(=O)NC[C@H](O)c3ccccc3)[C@H]12 | 1.49 | -0.871 | -0.274 | 2.34 | 0.953 | 0.489 | -0.212 | 2.45 | 2.7 | 2.55 | 0.366 | 0.45 (inactive) | 0.307 | 0.255 | 0.557 | 2.25 | 1.31 | 1.28 | 0.454 | 1.12
5 | C=CCNC(=O)[C@H]1[C@@H]2C(=O)O[C@@H](c3ccccc3)[C@@H](c3ccccc3)N2[C@@H](c2ccc(OCCO)cc2)[C@]12C(=O)Nc1ccc(C#CC3(O)CCCCCC3)cc12 | 1.24 | -2.33 | 0.954 | 1.29 | 0.229 | -0.0607 | -0.0146 | 0.74 | 1.47 | 1.74 | 0.483 | 0.238 (inactive) | 0.257 | 0.0111 | 0.184 | 1.29 | 1.09 | 1.34 | 0.721 | 1.13
6 | COCCOC(=O)N1C(=O)[C@@]2(c3cc(C#CCCO)ccc31)[C@H](c1ccccc1OCCO)N1[C@H](c3ccccc3)[C@H](c3ccccc3)OC(=O)[C@H]1[C@@H]2C(N)=O | 1.41 | -1.64 | 0.416 | 1.25 | -0.0732 | 0.002 | 0.0204 | -0.467 | 0.606 | 1.23 | -0.0956 | -0.0135 (inactive) | -0.0054 | -0.118 | 0.578 | 1.89 | 0.128 | 1.3 | 0.0193 | 1.05
